Assay results from PubChem BioAssay.
Active and inactive are the calls of the source.

Test: growth of efflux-deficient E. coli DRC39 – strain DRC39, OD650, 48 h, E. coli filamentation inducers, primary screen (AID 1179);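 further: screen aims at cell division blockers that make cells filament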
Conditions: E. coli DRC39 delta-acrAB growth, higher = more signal, called active from +8 up or from −8 down

| SMILES | z-score |
| --- | --- |
| C=C(CCCC)/C(=C/C[C@@H](OC(=O)c1ccncc1)c1cccc(OCCO)c1)c1cc(C(=O)OC)ccc1OC | 1.33 (inactive) |
| Cc1ccc(S[C@]2(C(=O)NCCCN(C)C)CC(=O)N(Cc3ccccc3)[C@@H]2c2ccc(CO)cc2I)cc1 | -0.554 (inactive) |
| O=C1O[C@H](c2ccccc2)[C@H](c2ccccc2)N2[C@H]1[C@@H](C(=O)Nc1nc3ccccc3s1)[C@]1(C(=O)Nc3ccc(C#CC4(O)CCCCCC4)cc31)[C@H]2c1ccc(O)cc1 | -0.716 (inactive) |
| O=C(NCc1ccccc1)[C@@]1(Cc2ccccc2)COC(c2ccc(OCCCO)cc2)=N1 | -0.762 (inactive) |
| C=C(CCCC)/C(=C/C[C@@H](OC(=O)c1ccncc1)c1ccc(CO)o1)c1cnc2ccccc2c1 | 0.29 (inactive) |
| O=C1C2C=CC(C(O)C#Cc3ccccc3)N(Nc3ccccc3)C2C(=O)N1c1ccccc1 (stereo not drawn) | -0.143 (inactive) |
| CCCC=C(CCC)[C@@H](NC(=O)c1ccc(C(F)(F)F)cc1)c1ccccc1 | -0.221 (inactive) |
| COc1ccc(NN2C(C(O)c3cc(OC)c(OC)c(OC)c3)C=CC3C(=O)N(C4CCCCC4)C(=O)C32)cc1 (stereo not drawn) | 0.187 (inactive) |
| C#CCCCON=C1C[C@@H](O)[C@@H](O)[C@@H]2[C@@H]3C(=O)N(Cc4ccc5c(c4)OCO5)C(=O)[C@@H]3CC[C@@H]12 | 0.186 (inactive) |
| COC(=O)C1=CC(c2ccc(CO)cc2)=CC(c2cccs2)N(Cc2cccc(OC(F)(F)F)c2)C=C1C(=O)OC (stereo not drawn) | -0.964 (inactive) |
| O=C1O[C@H](c2ccccc2)[C@H](c2ccccc2)N2[C@H]1[C@@H](C(=O)NC[C@H](O)c1ccccc1)[C@]1(C(=O)Nc3ccc(C#CC4=CCCCC4)cc31)[C@H]2c1ccc(OCCO)cc1 | 0.262 (inactive) |
| CC[C@H]1C2=C3C(CC[C@H]4C(OC)OC[C@](C)([C@@H]34)N(C(=O)OC(C)(C)C)C2)C(CO)C1CO (stereo partly drawn) | 0.753 (inactive) |

Test: viability profiling in RPMI8226 myeloma cells – cell-based, resazurin fluorescence, basal, 24 h, PK04 Diversity Set, profiling panel (AID 1180);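 further: RPMI8826 multiple myeloma cell line at 5000 cells per well; test concentration not given here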
Conditions: higher = more signal

| SMILES | z-score |
| --- | --- |
| COC(=O)Cn1c(C(=O)N2CCCC2)cc2c1C[C@H]1CN(C(=O)c3ccccc3)[C@@](Cc3ccccc3)(C(=O)OC)[C@@H]21 | -1.34 |
| O=C1C[C@@](C(=O)NCCN2CCOCC2)(c2ccc([N+](=O)[O-])cc2)[C@@H](c2ccc(CO)cc2)N1C1CCCCC1 | 0.906 |
| CC(=O)NCCCC[C@@H]1NC(=O)[C@H]2C[C@@H](C(=O)NCCCCCCN(C)C)[C@@H](c3cccc(OCCO)c3)N2C1=O | -0.696 |
| CC(C)(C)OC(=O)CC[C@]1(C(=O)N2CCCCC2)N=C(c2ccc(OCCCO)cc2)O[C@H]1c1ccccc1 | -0.128 |
| CC(=O)NCCCC[C@@H]1NC(=O)[C@H]2C[C@@H](C(=O)NCCCCCCN(C)C)[C@@H](c3ccc(O)cc3)N2C1=O | -1.28 |
| O=C1C2C=CC(C(O)Cc3ccccc3)N(Nc3ccc([N+](=O)[O-])cc3)C2C(=O)N1c1ccccc1 (stereo not drawn) | -0.358 |
| C=C(COC)C(=O)CC[C@H](OC(=O)c1ccccc1-c1ccccc1C(=O)O)c1cccc(OCCO)c1 | -0.858 |
| C=CC[C@@]1(C(=O)NCC(O)CO)N=C(c2ccc(OCCCO)cc2)O[C@@H]1c1ccccc1CN=[N+]=[N-] (stereo partly drawn) | 0.516 |
| O=C(CS)NCCCCCCNC(=O)[C@@H]1C[C@@H]2C(=O)N[C@@H](Cc3ccccc3)C(=O)N2[C@@H]1c1ccc(O)cc1 | -0.518 |
| C=CC[C@]1(C(=O)N2CCCCC2)N=C(c2ccc(OCCCO)cc2)O[C@H]1c1ccccc1N=[N+]=[N-] | -1.15 |
| COC(=O)[C@@]1(Cc2ccc(OC)cc2)[C@H]2c3cc(C(=O)N(C)C)n(Cc4ccc(C)c(F)c4F)c3C[C@H]2CN1C(=O)c1ccccc1 | 1.37 |
| [N-]=[N+]=NCc1ccccc1C[C@]1(C(=O)N2CCCCC2)N=C(c2ccc(OCCCO)cc2)O[C@H]1c1ccccc1CN=[N+]=[N-] | -2.22 |
| CC(C)[Si](OCC[C@H]1O[C@]2(C(=O)N(Cc3ccccc3)c3ccccc32)[C@@H](C)[C@@H]1[Si](C)(C)O)(C(C)C)C(C)C | 0.261 |
| C=CCC(OC(C)=O)[C@@H]1[C@@H](N(Cc2ccc(-c3cccc(C(F)(F)F)c3)o2)C(=O)Cc2ccc(F)cc2)c2cc(OCCCO)ccc2N1C(=O)c1ccc(-c2ccccc2)cc1 (stereo partly drawn) | 0.171 |
| C=C[C@H](OC)[C@@H](OC(=O)Nc1ccc(SC)cc1)c1ccc(O)c(F)c1 | 0.035 |
| O=C1O[C@H](c2ccccc2)[C@H](c2ccccc2)N2[C@H]1[C@@H](C(=O)NC[C@H](O)c1ccccc1)[C@]1(C(=O)Nc3ccc(C#CC4(O)CCCCCC4)cc31)[C@H]2c1ccc(OCCO)cc1 | 0.931 |
| CC(C)C[C@@H]1NC(=O)[C@H](CC(C)C)NC(=O)[C@@]23C(=O)N[C@@H](Cc4ccccc4)C2[C@H](C)[C@@]2(C)O[C@H]2C3/C=C/CC/C=C/CNC1=O (stereo partly drawn) | 0.0441 |
| O=C1NC(=O)C2C1C=CC(C(O)C=Cc1ccc([N+](=O)[O-])cc1)N2Nc1ccccn1 (stereo not drawn) | -0.742 |

| SMILES | z-score |
| --- | --- |
| NC(=O)NCC#Cc1ccc2c(c1)[C@]1(C(=O)N2)[C@H](C(N)=O)[C@H]2C(=O)O[C@H](c3ccccc3)[C@H](c3ccccc3)N2[C@@H]1c1ccccc1OCCO | 0.295 |
| CCOC(=O)C[C@H]1[C@H](OC(=O)c2cc3ccccc3oc2=O)[C@@H](NC(=O)C2CCCCC2)c2cc(OCCCO)ccc2N1C(=O)c1ccc2ccccc2n1 | 0.15 |
| COc1cc2c(cc1OC)CN(C(=O)[C@H]1[C@@H]3C(=O)O[C@@H](c4ccccc4)[C@@H](c4ccccc4)N3[C@@H](c3ccc(O)cc3)[C@]13C(=O)Nc1ccc(C#CC4(O)CCCCCC4)cc13)CC2 | 1.15 |
| O=C1OCCC/C=C\[C@H]2OC34C=CCN(CCN5CCOCC5)C(=O)[C@H]3N(CCCCCO)C(=O)[C@@H]4C12 (stereo partly drawn) | 0.0501 |
| C[N+](C)(C)CCCCNC(=O)[C@H]1C[C@H]2C(=O)NCC(=O)N2[C@H]1c1cccc(OCCO)c1 | -1.15 |
| O=C1C[C@@](C(=O)NC2CC2)(c2ccc([N+](=O)[O-])cc2)[C@@H](c2ccc(CO)cc2I)N1CC12CC3CC(CC(C3)C1)C2 | -5.45 |
| C=C(CCCC)/C(=C/C[C@@H](OC(=O)c1ccncc1)c1cccc(OCCO)c1)c1cc(C(=O)OC)ccc1OC | -0.647 |
| Cc1ccc(S[C@]2(C(=O)NCCCN(C)C)CC(=O)N(Cc3ccccc3)[C@@H]2c2ccc(CO)cc2I)cc1 | -2.15 |
| O=C1O[C@H](c2ccccc2)[C@H](c2ccccc2)N2[C@H]1[C@@H](C(=O)Nc1nc3ccccc3s1)[C@]1(C(=O)Nc3ccc(C#CC4(O)CCCCCC4)cc31)[C@H]2c1ccc(O)cc1 | -1.36 |
| O=C(NCc1ccccc1)[C@@]1(Cc2ccccc2)COC(c2ccc(OCCCO)cc2)=N1 | -5.69 |
| C=C(CCCC)/C(=C/C[C@@H](OC(=O)c1ccncc1)c1ccc(CO)o1)c1cnc2ccccc2c1 | 0.501 |
| O=C1C2C=CC(C(O)C#Cc3ccccc3)N(Nc3ccccc3)C2C(=O)N1c1ccccc1 (stereo not drawn) | 0.0581 |
| CCCC=C(CCC)[C@@H](NC(=O)c1ccc(C(F)(F)F)cc1)c1ccccc1 | -0.996 |
| COc1ccc(NN2C(C(O)c3cc(OC)c(OC)c(OC)c3)C=CC3C(=O)N(C4CCCCC4)C(=O)C32)cc1 (stereo not drawn) | -1.48 |
| C#CCCCON=C1C[C@@H](O)[C@@H](O)[C@@H]2[C@@H]3C(=O)N(Cc4ccc5c(c4)OCO5)C(=O)[C@@H]3CC[C@@H]12 | 1.42 |
| COC(=O)C1=CC(c2ccc(CO)cc2)=CC(c2cccs2)N(Cc2cccc(OC(F)(F)F)c2)C=C1C(=O)OC (stereo not drawn) | -0.701 |
| O=C1O[C@H](c2ccccc2)[C@H](c2ccccc2)N2[C@H]1[C@@H](C(=O)NC[C@H](O)c1ccccc1)[C@]1(C(=O)Nc3ccc(C#CC4=CCCCC4)cc31)[C@H]2c1ccc(OCCO)cc1 | -3.18 |
| CC[C@H]1C2=C3C(CC[C@H]4C(OC)OC[C@](C)([C@@H]34)N(C(=O)OC(C)(C)C)C2)C(CO)C1CO (stereo partly drawn) | -0.141 |
